Assay outcomes deposited in PubChem by SRMLSC.
An excerpt weighted towards active compounds, which were near 6.3% of everything screened.
Spn DPM-DC inh – blocks S. pneumoniae diphosphomevalonate decarboxylase. purified DPM-DC, PK/LDH coupled NADH fluorescence. calls only at 10 µM. hit rate 0.49% among 65,000. AID 556;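 active = the 320 compounds with the highest percent inhibition in the single-dose primary screen, excluding strongly autofluorescent ones, cut at about 32% in these data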;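 also: kinetic rate of NADH fluorescence loss reporting ADP formed by the decarboxylase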
Spn MK inh – inhibitors of Streptococcus pneumoniae mevalonate kinase; purified MK, PK/LDH-coupled NADH absorbance 340 nm; inhibition, % at 10 µM; hit rate 0.48% among 65,000; AID 555;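 active = ranked among the strongest by inhibition in the single 10 µM screen, a fixed top-ranked set picked for dose follow-up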
Spn PMK inh – S. pneumoniae PMK inhibition. purified PMK, PK/LDH-coupled NADH absorbance 340 nm. inhibition, % at 10 µM. hit rate 0.49% among 65,000;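 active = top-ranked compounds by inhibition in the single 10 µM screen, taking a fixed number of the strongest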;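 also: 0% = full reaction with DMSO carrier and 100% = background rate without enzyme reaction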
NADH enzymes – inhibition of NAD/NADH coupling enzymes, library profiling; IC50, µM (series often up to 10 µM), for inactives: top-dose inhibition; hit rate 0.02% among 65,000; coupled PK/LDH NADH assays, four targets;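 active = single-dose screening hits from any of four coupled enzyme assays that gave an IC50 when retested across doses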;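 also: the DPM-DC format reads NADH fluorescence rather than 340 nm absorbance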
Fluor 339 460 – intrinsic fluorescence of library compounds, ex339/em460 – biochemical, MLSMR library, data from DPM-DC assay, artefact control, profiling panel | AID 709 | fluorescence fold increase at 10 µM | hit rate 5.5% among 65,000 | compound autofluorescence, ex339/em460 nm, NADH buffer; active compounds read high; 1 = no-compound wells, NADH background;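 active = at 10 µM, mean starting fluorescence two-fold or more over control wells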;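 also: signal is the first read of a kinetic run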
Abs 340nm – compound absorbs light at 340 nm | 65,000 tested, under 10 active | compound absorbance at 340 nm, fold over control | fold change at 10 µM;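 active = at 10 µM dose, initial 340 nm absorbance at least 2 fold that of control wells; inactive = change under 2 fold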;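 also: initial absorbance extrapolated from kinetic A340 decline of NADH oxidation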
* marks the source's active call; other numbers are inactive results; i = inactive; / = no result given; + = active, no number.

SMILES | Spn DPM-DC inh | Spn MK inh | Spn PMK inh | NADH enzymes | Fluor 339 460 | Abs 340nm
CCOC(=O)c1sc2nc(SCC(=O)NCc3ccco3)n(Cc3ccccc3)c(=O)c2c1C | + | 5 | 4 | 5% | 1.7 | 1
CCOC(=O)c1c(-c2ccccc2)csc1NC(=O)c1nn(CC)cc1Br | / | 4 | 4 | 4% | 3.5* | 1.1
Cc1ccc2cccc(SCC(=O)N3CCOCC3)c2n1 | / | 6 | 11 | 5% | 2.5* | 0.99
Cc1ccc(C2C=C(c3ccc4c(c3)OCO4)Nc3ncnn32)cc1 (configuration not stated) | i | 0 | 5 | 8% | 3* | 1.1
CN(C)CCSc1nnc(-c2ccccc2)o1 | + | 5 | 5 | 18% | 1.2 | 1
CC1(C)Cc2ccccc2-c2nc(NCCO)n(-c3ccccc3)c(=O)c21 | / | 7 | 5 | 6% | 2.2* | 1.1
CN1C(=O)c2cccc(NC(=O)Cc3ccccc3)c2C1=O | i | 4 | 0 | 3% | 1.4 | 1
CCC(=O)Nc1nnc(Sc2ccc(N(C)C)cc2)s1 | + | 2 | 0 | 17% | 0.91 | 1.1
COCCNC(=O)c1cc(-c2ccc(Cl)c(Cl)c2)on1 | i | 3 | 0 | 1% | 1.1 | 1
CN1CCN(C(=O)C2CC(c3c(F)cccc3Cl)=NO2)CC1 (configuration not stated) | i | 10 | 6 | 5% | 1.1 | 1
c1ccc(CCNc2ncnc3nc[nH]c23)cc1 | i | 0 | 5 | 3% | 1.1 | 1.1
Cc1ccc(NC(=O)c2oc3ccccc3c2NC(=O)c2ccc3c(c2)OCO3)cc1 | i | 0 | 3 | 1% | 2* | 1.1
O=C(CSc1nc2ccccc2nc1SCC(=O)N1CCOCC1)N1CCOCC1 | i | 0 | 0 | 1% | 1 | 1.1
Cc1cccc(NC(=O)c2cc(N3CCOCC3)nc3ccccc23)c1 | i | 10 | 2 | 4% | 1.9 | 1
CCCCCCc1cc2cc(C(=O)NC)c(=N)oc2cc1O | / | 5 | 6 | 6% | 2.3* | 1
COc1cc2cc3c(N)c(C(=O)NCc4ccco4)sc3nc2cc1OC | i | 9 | 20 | 13% | 1.2 | 1.1
Cn1c(=O)c2c(nc(N3CCOCC3)n2C)n(C)c1=O | i | 0 | 26* | 9% | 1.1 | 1
CCOc1ccc(/C(O)=C2\C(=O)C(=O)N(CCN(C)C)C2c2cc(OC)ccc2OC)cc1Cl (configuration not stated) | i | 9 | 7 | 5% | 1.1 | 1.1
Cc1cc(C)c2nc(-c3ccccn3)cc(C(=O)Nc3cc(C)on3)c2c1 | i | 4 | 7 | 13% | 3.1* | 1.1
CC(=O)Nc1n[nH]c(S(=O)(=O)Cc2ccc(Cl)cc2Cl)n1 | i | 1 | 3 | 1% | 1.1 | 1
c1ccc(C(c2nnnn2C2CCCCC2)N2CCc3ccccc3C2)nc1 (configuration not stated) | i | 4 | 13 | 11% | 4* | 1
CS(=O)(=O)c1nc(-c2cccs2)cc(C(F)(F)F)n1 | / | 5 | 0 | 3% | 2.2* | 1.2
COc1cccc(CN2CCN(c3cccc(C(F)(F)F)c3)CC2)c1OC | i | 4 | 0 | 1% | 1.1 | 1
Cc1nc2ccccc2n1-c1nc(-c2ccco2)cc(C(F)(F)F)n1 | i | 3 | 13 | 5% | 1.8 | 1.1
CCCCc1cc(=O)oc2c(CN3CCCC3)c(O)ccc12 | / | 4 | 0 | 2% | 2.4* | 1.1
SMILES | Spn DPM-DC inh | Spn MK inh | Spn PMK inh | NADH enzymes | Fluor 339 460 | Abs 340nm
COCCn1c(=N)c(C(=O)NCCc2ccccc2)cc2c(=O)n3cccc(C)c3nc21 | / | 2 | 0 | 1% | 2.5* | 1.1
COc1cc(C(=O)Nc2ccc(OCC(=O)O)cc2)cc(OC)c1OC | i | 5 | 0 | 2% | 1.1 | 1
COc1cccc(C(=O)Nc2ccc3nc(N4CCN(c5ncccn5)CC4)cc(C)c3c2)c1OC | i | 10 | 0 | 5% | 1.4 | 1
CCc1nn(C(C)C(=O)NC(C)CCc2ccco2)c(=O)c2cc3occc3n12 (configuration not stated) | i | 0 | 27* | 11% | 0.96 | 0.98
CC(=O)N1CCN(c2nc(CC(C)C)c3c(c2C#N)CCC3)CC1 | / | 6 | 5 | 6% | 2.3* | 1
COC(=O)C1=C(N)OC2=C(C(=O)CC(C)(C)C2)C1c1cccs1 (configuration not stated) | i | 4 | 0 | 1% | 1.1 | 1.1
Cc1onc(-c2ccccc2Cl)c1C(=O)Nc1cnn(Cc2ccccc2)c1 | i | 10 | 2 | 1% | 1.1 | 1
Cc1ccc(-n2ncc3c(=O)n(CC#N)cnc32)cc1 | i | 5 | 17 | 7% | 1.1 | 0.98
Cc1noc(C)c1COc1ccc(C(=O)OC(C)C(=O)Nc2ccc(N3CCOCC3)cc2)cc1 (configuration not stated) | i | 4 | 13 | 6% | 1.1 | 0.99
CCC(C)(C(=O)NC1CCCC1)N(C(=O)c1ccccn1)c1ccccc1 (configuration not stated) | i | 7 | 2 | 3% | 1.1 | 0.98
COc1ccc2c(C(F)(F)F)cc(=O)oc2c1C | / | 11 | 3 | 2% | 2.9* | 1
CCOC(=O)c1cc2c(=O)n3ccccc3nc2n(CC(C)C)c1=NC(=O)c1ccco1 | / | 9 | 0 | 3% | 2.5* | 1
CCOCC(=O)Nc1ccc(-c2cn3cccnc3n2)cc1 | / | 0 | 13 | 7% | 5.2* | 1.1
CC(C)CNC(=O)COc1ccc2c3c(c(=O)oc2c1)CCC3 | + | 3 | 15 | 19% | 2* | 1.1
O=C(COC(=O)c1cccc(S(=O)(=O)N2CCc3ccccc32)c1)NC1CCS(=O)(=O)C1 (configuration not stated) | i | 7 | 0 | 2% | 1 | 0.99
CCOC(=O)c1cc2c(=O)n3cccc(C)c3nc2n(Cc2ccco2)c1=NC(=O)c1cccnc1 | i | 4 | 11 | 8% | 2.2* | 0.99
CCOC(=O)N1CCN(CC(=O)Nc2c(C(=O)OC)[nH]c3ccccc23)CC1 | i | 13 | 5 | 9% | 1.6 | 1
O=C(Nc1cc2nn(-c3ccccc3)nc2cc1Cl)c1ccco1 | / | 12 | 7 | 10% | 3.8* | 1.2
COC(=O)c1cc2c(=O)n3cccc(C)c3nc2n(Cc2cccnc2)c1=N | / | 5 | 0 | 3% | 2.3* | 1
N#Cc1nc(-c2ccc(OCc3ccc(Cl)cc3)cc2)oc1NCCCn1ccnc1 | i | 1 | 4 | 2% | 1.6 | 1.1
CCOC(=O)c1[nH]c2ccc(OC)cc2c1NC(=O)C(C)N1CCSCC1 (configuration not stated) | / | 7 | 0 | 4% | 3.8* | 1.1
N#Cc1c(C(F)(F)F)cc(-c2ccco2)nc1SCc1ccncc1 | + | 8 | 7 | 18% | 2.6* | 1.1
